For eight compounds, growth results are on record in PubChem BioAssay (NCI).

The structures appear in SMILES notation. Compounds without any hit were thinned out: in the full panel of roughly 83,000, 20% have a hit.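 Testing used 96-well plates and a 48-hour single-concentration exposure. Example: -40 means 40% of the starting cells died.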 A number with no mark means an inactive call. Calls of active or inactive are those of the source. The calls were made as follows: active = growth percent below 10; inactive = the rest.

Test systems include NCI-H23 lung; NCI-H322M lung; HOP-62 NSCLC; NCI-H460 lung; HOP-92 NSCLC; NCI-H522 lung; A549/ATCC NSCLC; 786-0 renal; COLO 205 colon; DU-145 prostate; K-562 leukemia; MALME-3M melanoma; MDA-MB-231 breast; RXF 393 renal; SF-268 CNS; SF-295 CNS; SF-539 CNS; UACC-257 melanoma; M14 melanoma; HCT-15 colon.
Assay in all cases: NCI-60 one-dose screen, 48 h (100 = growth as untreated, 0 = no growth, -100 = all killed)
What all share (conditions): 10 µM unless noted

As to `CCCCOCc1cc(CN2CCN(C)CC2)c(O)c2ncccc12`, the growth with NCI-H23 lung is 60%; in the experiment with NCI-H322M lung, 53.9%; in the experiment with HOP-62 NSCLC, 32.9%; in the experiment on NCI-H460 lung, 21.9%; in the experiment with HOP-92 NSCLC, 57.9%; in the experiment on NCI-H522 lung it was 24.9%. The growth is 35.9% in the experiment on A549/ATCC NSCLC; 38.1% in the experiment with 786-0 renal; 85.4% in the experiment on COLO 205 colon; 63.9% in the experiment with DU-145 prostate; 50.7% with K-562 leukemia; 93.4% with MALME-3M melanoma. Also, the growth in the experiment with MDA-MB-231 breast was 47.1%; in the experiment with RXF 393 renal it was 69%; in the experiment with SF-268 CNS, 47.9%; in the experiment on SF-295 CNS, 58.5%; in the experiment with SF-539 CNS it was 53.3%; in the experiment on UACC-257 melanoma, 51.4%. In addition, the growth with M14 melanoma was 41.2%; in the experiment with HCT-15 colon, 25.6%.
For `Cn1nc(C(C)(C)C)cc1NC(=O)Cc1ccc(/C=C2\C(=O)Nc3ccccc32)cc1`, the growth in the experiment with NCI-H23 lung is 41.1%; with NCI-H322M lung, 84.8%; with HOP-62 NSCLC, 74.3%; in the experiment on NCI-H460 lung, 67.8%; in the experiment on HOP-92 NSCLC, 59.5%; in the experiment on NCI-H522 lung, 45%. The growth was 57.6% in the experiment on A549/ATCC NSCLC; 72.1% in the experiment on 786-0 renal; 80.2% in the experiment on COLO 205 colon; 56.6% in the experiment with DU-145 prostate; 22.3% in the experiment with K-562 leukemia; 58% in the experiment with MALME-3M melanoma. Further, the growth was 66.4% in the experiment on MDA-MB-231 breast; 70.9% in the experiment with RXF 393 renal; 63.1% in the experiment on SF-268 CNS; 51.7% in the experiment on SF-295 CNS; 54.9% in the experiment with SF-539 CNS; 41.4% with UACC-257 melanoma. The growth with M14 melanoma was 56.5%; in the experiment on HCT-15 colon it was 48.4%.
On to `O=C(N/N=C/c1ccccc1O)C(=O)Nc1ccc(F)cc1`, for which the growth was 57.7% in the experiment on NCI-H23 lung; 26.6% in the experiment on NCI-H322M lung; 50.1% in the experiment with HOP-62 NSCLC; 23.1% with NCI-H460 lung; 65% with HOP-92 NSCLC; 15.7% in the experiment with NCI-H522 lung. Also, the growth with A549/ATCC NSCLC is 44.8%; with 786-0 renal it was 53.8%; in the experiment with COLO 205 colon, 9.67% (active); in the experiment on DU-145 prostate, 46.5%; in the experiment with K-562 leukemia it was 42.3%; with MALME-3M melanoma, 70.9%. In addition, the growth with MDA-MB-231 breast was 43.8%; with RXF 393 renal it was 74.3%; in the experiment with SF-268 CNS it was 48.8%; in the experiment on SF-295 CNS, 4.78% (active); with SF-539 CNS, 33.7%; in the experiment on UACC-257 melanoma, 27.2%. Further, the growth in the experiment with M14 melanoma is 50%; in the experiment with HCT-15 colon it was 28.2%.
On to `COc1ccc(S(=O)(=O)N(Cc2ccc3c(n2)C=CC(C)(C)O3)C2CCC2)cc1OC`, for which the growth is -14.5% (active) with NCI-H23 lung; -20.1% (active) in the experiment with NCI-H322M lung; 1.37% (active) with HOP-62 NSCLC; 1.79% (active) with NCI-H460 lung; -19.6% (active) in the experiment on HOP-92 NSCLC; -27.7% (active) with NCI-H522 lung. In addition, the growth in the experiment on A549/ATCC NSCLC is -2.9% (active); with 786-0 renal, -26.5% (active); with COLO 205 colon, 0.159% (active); in the experiment with DU-145 prostate, -8.1% (active); in the experiment on K-562 leukemia, 7.07% (active); with MALME-3M melanoma, -36.9% (active). Besides, the growth was 3.21% (active) in the experiment on MDA-MB-231 breast; -20.2% (active) with RXF 393 renal; -9.29% (active) with SF-268 CNS; -43.3% (active) in the experiment with SF-295 CNS; 0.455% (active) with SF-539 CNS; -13.9% (active) in the experiment with UACC-257 melanoma. Moreover, the figures for the growth in the experiment on M14 melanoma and with HCT-15 colon were -59.1% (active) and 13.5%, respectively.
In the case of `O=C(Nc1ccc(I)cc1F)c1cc(Cl)ccc1O`, the growth is 1.96% (active) with NCI-H23 lung; 8.59% (active) with NCI-H322M lung; 2.14% (active) with HOP-62 NSCLC; 4% (active) with NCI-H460 lung; -15.8% (active) with HOP-92 NSCLC; -17.1% (active) with NCI-H522 lung. Moreover, the growth in the experiment on A549/ATCC NSCLC is 7% (active); in the experiment on 786-0 renal, -7.97% (active); in the experiment on COLO 205 colon, 42.8%; in the experiment with DU-145 prostate it was 13.8%; in the experiment with K-562 leukemia it was 8.14% (active); in the experiment with MALME-3M melanoma it was -28.9% (active). Moreover, the growth in the experiment on MDA-MB-231 breast was -17.6% (active); with RXF 393 renal, 1.47% (active); in the experiment with SF-268 CNS, 5.87% (active); in the experiment with SF-295 CNS, -62.8% (active); in the experiment on SF-539 CNS it was 2.65% (active); with UACC-257 melanoma, -18.1% (active). For the same compound, the growth in the experiment with M14 melanoma is -22% (active); in the experiment with HCT-15 colon, 2.58% (active).
Consider `COC(=O)[C@@H]1CCCN1C(=O)[C@H]1CCCN1C(=O)[C@@H](Cc1c[nH]c2ccccc12)NC(=S)Nc1cc(C(F)(F)F)cc(C(F)(F)F)c1`, for which the growth with NCI-H23 lung is 63.8%; with NCI-H322M lung, 38.8%; in the experiment on HOP-62 NSCLC it was 65.2%; in the experiment on NCI-H460 lung it was 16.2%; in the experiment with HOP-92 NSCLC it was 80.9%; with NCI-H522 lung, 69.8%. For the same compound, the growth in the experiment with A549/ATCC NSCLC was 28.4%; in the experiment on 786-0 renal, 52.5%; in the experiment with COLO 205 colon, 22%; in the experiment on DU-145 prostate, 57.7%; in the experiment on K-562 leukemia it was 27.6%; in the experiment on MALME-3M melanoma, 71.1%. The growth was 25.4% in the experiment with MDA-MB-231 breast; 48.5% in the experiment with RXF 393 renal; 38% in the experiment with SF-268 CNS; -52.2% (active) in the experiment on SF-295 CNS; 62% in the experiment on SF-539 CNS; 69.5% with UACC-257 melanoma. Moreover, the values for the growth with M14 melanoma and in the experiment on HCT-15 colon were 39.8% and 43.5%, respectively.
Take `S=C1CCCC(=S)N1`: the growth with NCI-H23 lung was 101%; in the experiment on NCI-H322M lung, 107%; in the experiment on HOP-62 NSCLC it was 88%; in the experiment on NCI-H460 lung, 106%; in the experiment with HOP-92 NSCLC, 105%; in the experiment on NCI-H522 lung, 96.6%. Also, the growth in the experiment with A549/ATCC NSCLC is 98.3%; in the experiment with 786-0 renal, 107%; with COLO 205 colon it was 115%; in the experiment with DU-145 prostate it was 111%; with K-562 leukemia, 104%; in the experiment with MALME-3M melanoma it was 106%. Also, the growth with MDA-MB-231 breast was 113%; in the experiment on RXF 393 renal, 104%; in the experiment with SF-268 CNS it was 99.1%; in the experiment on SF-295 CNS, 104%; in the experiment with SF-539 CNS it was 100%; in the experiment with UACC-257 melanoma, 94.6%. The growth with M14 melanoma is 105%; in the experiment on HCT-15 colon, 101%.
For `COc1cc(C=C2C(=O)N(C)C(=O)N(C)C2=O)cc(CN2CCCCC2)c1O`, the growth was 96.6% in the experiment with NCI-H23 lung; 102% in the experiment on NCI-H322M lung; 93.1% in the experiment on HOP-62 NSCLC; 108% in the experiment on NCI-H460 lung; 101% in the experiment with HOP-92 NSCLC; 94.3% in the experiment with NCI-H522 lung. Moreover, the growth was 100% in the experiment with A549/ATCC NSCLC; 95.5% in the experiment on 786-0 renal; 111% in the experiment with COLO 205 colon; 104% in the experiment on DU-145 prostate; 96.4% with K-562 leukemia; 93.3% with MALME-3M melanoma. The growth in the experiment on MDA-MB-231 breast is 98.1%; in the experiment with RXF 393 renal it was 116%; in the experiment with SF-268 CNS it was 94.1%; with SF-295 CNS, 104%; with SF-539 CNS, 100%; in the experiment with UACC-257 melanoma, 104%. In addition, the growth with M14 melanoma was 102%; in the experiment on HCT-15 colon, 104%.
